# Laboratory results: PubChem BioAssay AID1209 (Sanford-Burnham Center for Chemical Genomics, 2008)
# Among all 190,000 compounds or so, about 810 (0.43%) were called active. Rule as the data show it: active = inhibition above about 50%; inactive = the rest. The sample as a whole holds a higher share of actives than the screen did.
# Target: Mannose-6-phosphate isomerase (Homo sapiens) (UniProt P34949)
# Experiment: inhibitors of human PMI, primary screen, biochemical, fluorescence intensity, coupled assay (AID 1209);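 also: plate controls were DMSO vehicle for no effect and wells lacking substrate for full effect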
# Settings: purified PMI enzyme, at 20 µM, hits give high values
# Sequence of Mannose-6-phosphate isomerase (Homo sapiens) (P34949 whole entry, looked up): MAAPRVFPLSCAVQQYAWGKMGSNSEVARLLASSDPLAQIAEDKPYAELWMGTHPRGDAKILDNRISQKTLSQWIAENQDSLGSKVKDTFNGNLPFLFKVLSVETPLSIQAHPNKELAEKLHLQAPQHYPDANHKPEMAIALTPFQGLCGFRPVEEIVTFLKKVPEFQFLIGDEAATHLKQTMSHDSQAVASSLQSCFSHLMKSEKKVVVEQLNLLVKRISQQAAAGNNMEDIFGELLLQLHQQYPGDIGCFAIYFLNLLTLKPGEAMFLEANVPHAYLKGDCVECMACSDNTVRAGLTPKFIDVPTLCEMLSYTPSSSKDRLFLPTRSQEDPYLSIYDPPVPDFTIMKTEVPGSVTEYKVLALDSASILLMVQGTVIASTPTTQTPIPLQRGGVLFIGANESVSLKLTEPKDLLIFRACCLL
row,SMILES,inhibition
1,CCOC(=O)c1cc2n(c1/N=C/N(C)C)-c1ccccc1C2=O,55.7% (active)
2,CN(CC(=O)NC(=O)NCc1ccccc1)Cc1ccc(Cl)c(Cl)c1,14% (inactive)
3,COc1ccccc1OCC(=O)NNC(=O)c1c(-c2ccccc2Cl)noc1C,-14.6% (inactive)
4,CCOc1ccc(CCNC(=O)CSc2nn(-c3ccc(C)c(Cl)c3)c(=S)s2)cc1OCC,8.9% (inactive)
5,C(=N\n1cnnc1)/c1ccc(OCc2ccccc2)cc1,-5.7% (inactive)
6,C[C@@](Cc1ccc(O)c(O)c1)(NN)C(=O)O,12.9% (inactive)
7,COC(=O)c1ccc(OC(=O)c2ccco2)cc1,-5% (inactive)
8,O=C(NCCN1CCOCC1)NC1(C(F)(F)F)Oc2ccccc2O1,8.2% (inactive)
9,COc1ccc2ccccc2c1C1CC(=O)N2CN(C)CSC2=C1C#N (stereo not drawn),54.3% (active)
10,CCOC(=O)N1CCC(n2c(SCC(=O)NCCC3=CCCCC3)nc3ccccc3c2=O)CC1,8.6% (inactive)
11,CS(=O)(=O)c1ccc2nc(NC(=O)CCC(=O)c3cccs3)sc2c1,-8.5% (inactive)
12,S=C(NCC1CCCO1)Nc1cccc(Cl)c1 (stereo not drawn),-4.4% (inactive)
13,COc1ccc(/C=N/Nc2cc(N3CCCC3)nc(N3CCCC3)n2)cc1,32% (inactive)
14,COc1ccc(Cl)cc1Nc1ncnc2sc(C)c(S(=O)(=O)N3CCC(C)CC3)c12,5.4% (inactive)
15,CC1(C)CC2(CC(c3ccccc3)c3ccc(O)cc3O2)NC(=S)N1 (stereo not drawn),-4.8% (inactive)
16,CCn1c(SCC(=O)N2CCCc3ccccc32)nnc1-c1ccoc1C,-2.9% (inactive)
17,CSCC[C@H](NC(=O)c1cc([N+](=O)[O-])ccc1Cl)c1nc2ccccc2[nH]1,16.7% (inactive)
18,Clc1ccc(N=c2ssnc2Cl)cc1,78.7% (active)
19,O=C(Nc1cccc(O)c1)c1noc2c1CCCCC2,-1.4% (inactive)
20,O=c1c2ccccc2oc2nc(-c3ccco3)n(-c3ccccc3)c(=O)c12,1.3% (inactive)
21,Cc1cc2cc(C)c3nnc(SCC(=O)N4CCCc5ccccc54)n3c2cc1C,12.3% (inactive)
22,COC(=O)Cc1cc(=O)n(-c2ccccc2)[nH]1,11% (inactive)
23,Cc1cc(/C=C(\C#N)C(N)=O)c(C)n1-c1ccc(N2CCOCC2)c([N+](=O)[O-])c1,3.6% (inactive)
24,Cc1cc([N+](=O)[O-])nn1CCCC(=O)NCc1ccc(F)cc1,-9.8% (inactive)
25,CCN(CC)S(=O)(=O)c1ccc(C(=O)NCc2n[nH]c(=S)n2Cc2ccccc2)cc1,10.2% (inactive)
26,CC(=O)c1cccc(NC(=O)NNC(=O)CCC(=O)Nc2ccc(C)c(C)c2)c1,-12% (inactive)

row,SMILES,inhibition
1,COc1cc2c(C#N)c(N3CCN(c4ccccc4OC)CC3)nc(N)c2c(N)n1,47.2% (inactive)
2,CCN(CC)CCCn1c(C)cc2c(c1=O)C(c1cc(OC)c(OC)cc1OC)C(C#N)=C(N)O2 (stereo not drawn),-0.8% (inactive)
3,COc1ccc(OC)c(NC(=O)CCNS(=O)(=O)c2cccs2)c1,0.3% (inactive)
4,O=C(O)c1nn(-c2ccccc2)c(-c2ccccc2)c1C(=O)c1ccccc1,-12.5% (inactive)
5,CCNc1nc(NCC)nc(N/N=C/c2ccc(O)c(O)c2)n1,61.4% (active)
6,COC(=O)c1c(NC(=O)c2cccnc2)sc(C)c1C,-4.9% (inactive)
7,COc1cccc(NC(=S)/C(=C(\[O-])c2ccc([N+](=O)[O-])cc2)[n+]2ccccc2)c1,-1.1% (inactive)
8,CC(=O)N1CCc2c(sc(NC(=O)c3ccc4c(c3)OCCO4)c2C#N)C1,18.2% (inactive)
9,Oc1ccc(/C=N/N(Cc2ccccc2)c2ccccc2)c(O)c1O,76.6% (active)
10,COc1ccc(-c2n[nH]c(C)c2-c2ccc(Cl)cc2)c(O)c1OC,6.7% (inactive)
11,CC1(C)C/C(=N\O)c2cc3c(nc2C1)CCCC3,-3% (inactive)
12,CCOC(=O)CSc1nc2ccccc2c(=O)n1CC1COc2ccccc2O1 (stereo not drawn),-3.8% (inactive)
13,CCOCc1[nH]c(=S)[nH]c(=O)c1Cc1ccc(OCC(C)C)cc1,-4% (inactive)
14,CCOC(=O)NC(=O)COC(=O)CNC(=O)c1cccc(OC)c1,-0.3% (inactive)
15,COc1ccc(/C=N/NC(=O)c2nn(-c3ccccc3)c(=O)c3c(N)scc23)cc1,60.7% (active)
16,CCN(CC)CCN(C(=O)c1ccc([N+](=O)[O-])cc1)c1nc2ccc(OC)cc2s1,1.1% (inactive)
17,O=C(CN1CCN(Cc2ccccc2)CC1)N1CCCCCC1,60.7% (active)
18,Cc1ccc2c(nc3s/c(=C/c4cccs4)c(=O)n32)c1C,-7.9% (inactive)
19,CC1CCN(Cc2c(O)ccc3c(=O)c(-c4nc5ccccc5s4)c(N)oc23)CC1,11.2% (inactive)
20,Cc1ccc(-c2nc3ncccc3o2)cc1NC(=O)COc1ccccc1,3.5% (inactive)
21,Oc1ccc(/C=N/N=C(c2ccccc2)c2ccccc2)c(O)c1O,67.9% (active)
22,O=C(CN1CCN(c2ccccc2)CC1)Nc1ccc(-n2cnnn2)cc1,108% (active)
23,CC(C)CN(CC(C)C)S(=O)(=O)N1CCC(C(=O)NCc2ccc(F)cc2)CC1,2.6% (inactive)
24,CC[n+]1c(/C=C/C=C/N(C(C)=O)c2ccccc2)sc2cc(OC)ccc21,-17.8% (inactive)
25,COCc1ccc(O)c2ncccc12,23.7% (inactive)
26,CCn1nnnc1SCC(=O)Nc1cc(OC)cc(OC)c1,2.1% (inactive)

row,SMILES,inhibition
1,Cc1ccc(S(=O)(=O)Nc2cnc3ccccc3c2)cc1,3.8% (inactive)
2,COc1ccc(NC(=O)CSc2nc3sc(C)c(C)c3c(=O)n2Cc2ccco2)cc1,7.7% (inactive)
3,COC(=O)/C(C(C)=O)=C(\C=C\N(C)C)N(C)C,1% (inactive)
4,CCn1c(NCc2ccccn2)nc2c1c(=O)n(C)c(=O)n2C,-0.4% (inactive)
5,c1cc2c3c(cccc3c1)C(N1CCCCC1)=N2,33.9% (inactive)
6,c1ccc(C2COC(c3cccs3)=N2)cc1 (stereo not drawn),9.4% (inactive)
7,O=C(CSc1nc2ccccc2o1)NCC(=O)c1ccccc1,10.6% (inactive)
8,CCOP(=O)(OCC)C(Nc1ccc(C)cc1)c1ccco1 (stereo not drawn),-14.5% (inactive)
9,O=c1[nH]c(-c2ccncc2)nc2ccccc12,71.3% (active)
10,O=C(O)c1cc(S(=O)(=O)N2CCOCC2)ccc1N1CCOCC1,-1% (inactive)
11,COc1ccc(CNC(=O)CCCNS(=O)(=O)c2cccc3nonc23)cc1,13% (inactive)
12,CCOC(=O)c1sc(NC(=O)CSc2nnnn2-c2ccccc2)c(C(=O)OCC)c1C,14.3% (inactive)
13,O=C(/C=C/Sc1ccccc1)c1ccc(Cl)cc1,-10% (inactive)
14,O=C(NCCN1CCOCC1)NC1(C(F)(F)F)Oc2ccc(Cl)cc2O1 (stereo not drawn),60.2% (active)
15,COc1ccc(N(C)C(=O)Nc2ccc3c(c2)nnn3C)cc1,15.5% (inactive)
16,COc1ccc(C(=O)OCC[N+]2(C)CCCCC2)cc1,4.5% (inactive)
17,CC1(C)N=C(SCC(=O)Nc2ccc(Cl)cc2Cl)C(c2ccccc2)=N1,8.5% (inactive)
18,COc1ccccc1N1CCN(C(=O)C2CCN(S(=O)(=O)N3CCOCC3)CC2)CC1,-6.6% (inactive)
19,CN=c1scc(-c2ccccc2F)n1/N=C/c1ccc[nH]1,-16.2% (inactive)
20,c1ccc(-c2nnc3sc(CN4CCC5(CC4)OCCO5)cn23)cc1,10.9% (inactive)
21,O=C(CCc1ccc(S(=O)(=O)N2CCOCC2)cc1)N/N=C/c1ccc(O)c(O)c1O,57.6% (active)
22,O=[N+]([O-])c1cc2oc3c(c2c(C=NCc2ccncc2)c1O)CCCC3,27.8% (inactive)
23,CCc1c(C)sc(NC(=O)Cn2nc(C)c([N+](=O)[O-])c2C)c1C(N)=O,53.3% (active)
24,Cc1cc(C)nc(Nc2n[nH]c(-c3ccccc3C)n2)n1,3.4% (inactive)
25,CCOc1ccc(NC(=NCc2ccc3c(c2)OCO3)SC2CC(=O)N(c3ccccc3)C2=O)cc1 (stereo not drawn),-4.2% (inactive)
26,NNC(=O)CNc1cccc(Cl)c1,-2.4% (inactive)

row,SMILES,inhibition
1,NC(=S)N/N=C/c1ccccc1[N+](=O)[O-],24.6% (inactive)
2,COCCN(CCOC)c1nc(N)c2c(N)nc3c(c2c1C#N)CC(=O)N3Cc1ccc(Cl)cc1,20.6% (inactive)
3,CN1c2ccsc2C(O)=C(C(=S)Nc2ccccc2)S1(=O)=O,19.6% (inactive)
4,COc1ccc(C(=O)Oc2ccc(C(=S)N3CCOCC3)cc2)cc1,51% (active)
5,O=C1Nc2ccccc2C12OCCO2,-6.7% (inactive)
6,COC(=O)C1=C(NC(=O)c2ccccc2C)CCS1,-17.4% (inactive)
7,COc1cc(OC)c(Cl)cc1N,9.7% (inactive)
8,COC(=O)c1c(-c2ccc(C)cc2)csc1NC(=O)C1CC=CCC1C(=O)O (stereo not drawn),7.7% (inactive)
9,CCN(CC)CCN(C(=O)c1cccc([N+](=O)[O-])c1)c1nc2ccc(OC)cc2s1,56.7% (active)
10,CCN(CC)Cc1cc(NC2=NS(=O)(=O)c3ccccc32)ccc1OC(=O)c1ccccc1,-5.8% (inactive)
11,CCN(C(=O)c1cn(CC)c(=O)c2cc(OC)c(OC)cc12)c1ccccc1C,5.3% (inactive)
12,O=C(NCCN1C(=O)S/C(=C\c2ccccc2)C1=O)C1CCN(S(=O)(=O)c2cccs2)CC1,8.1% (inactive)
13,O=S(=O)(c1ccc2c(c1)oc1ccccc12)N1CCOCC1,9.1% (inactive)
14,COc1ccc(C(=O)Nc2sc3c(c2C#N)CCN(C(C)=O)C3)cc1,5.9% (inactive)
15,Oc1ccc(CN2CCN(c3ccccc3)CC2)c2cccnc12,35.3% (inactive)
16,CCN(CC(=O)NCc1ccc(F)cc1)Cc1cc(=O)n2ccsc2n1,-30.2% (inactive)
17,O=C(CCc1ccc(S(=O)(=O)N2CCOCC2)cc1)N/N=C/c1ccc(F)cc1F,4.8% (inactive)
18,Cc1cc(C)nc(/N=c2/ssnc2Cl)c1,60.1% (active)
19,O=C(NNc1ccccn1)C(c1ccccc1)c1ccccc1,50.2% (active)
20,Cc1cc2c(cc1C)N(C(=O)CSc1nncn1C)C(C)(C)c1ssc(=S)c1-2,10.4% (inactive)
21,O=C(O)Cc1c(C(=O)O)nnn1-c1cccc(C(F)(F)F)c1,-2.9% (inactive)
22,CCN(CC)S(=O)(=O)c1ccc(OC)c(NC(=O)c2cc3c(=O)n4ccccc4nc3s2)c1,10% (inactive)
23,CC(=O)Nc1nc2c(c3c1c(=O)oc1ccccc13)CCCCC2,-2.8% (inactive)
24,Cc1ccc2c(c1)CCCN2C(=O)c1ccco1,0.8% (inactive)
25,CCOC(=O)C1=C(C)N(C)C(=O)NC1c1c(C)nn(-c2ccccc2)c1C (stereo not drawn),-0.2% (inactive)
